# Source: PubChem BioAssay (NCATS)
# Values joined by “and” are separate entries in the source; they are usually repeats but may differ in a detail not shown here. Identical values can stand only once. Records with an inconclusive call do not appear. Entries that show only a call come without a potency. Active and inactive are the calls of the source. Unless noted, calls come from the whole dose curve; as a rule, active = well fitted curve in the direction sought with a large enough effect; inconclusive = small, poorly fitted or top-dose-only effect, or another doubt; inactive = no such curve, though single readings can be large; an effect the other way counts as inactive or inconclusive.
# How the values were obtained:
# [1] = qHTS Assay for Lipid Storage Modulators (AID 1519; calls by dose curve); settings: Drosophila S3 cells, BODIPY lipid droplet/cell ratio, laser cytometry, cells loaded with oleic acid
# Summary of the method: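 Cells seeded at 5,000 per well were treated with compounds over a concentration series and loaded with oleic acid (400 uM, as added). Lipid droplet fluorescence (488 nm excitation, 500-530 nm channel) was read by laser-scanning cytometry and normalized to 20 uM Triacsin C.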
# [2] = molecular target: DNA repair nuclease/redox regulator APEX1 (Homo sapiens) (UniProt P27695); assay: qHTS Validation Assay for Inhibitors of the Human Apurinic/apyrimidinic Endonuclease 1 (APE1) (AID 1705;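 note: TAMRA fluorescence gain over two minutes as APE1 cuts a quenched THF abasic duplex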); settings: purified APE1 endonuclease activity, fluorescence, titration; series mostly up to 57.1 µM
# Sequence of DNA repair nuclease/redox regulator APEX1 (Homo sapiens) (P27695 whole entry, looked up): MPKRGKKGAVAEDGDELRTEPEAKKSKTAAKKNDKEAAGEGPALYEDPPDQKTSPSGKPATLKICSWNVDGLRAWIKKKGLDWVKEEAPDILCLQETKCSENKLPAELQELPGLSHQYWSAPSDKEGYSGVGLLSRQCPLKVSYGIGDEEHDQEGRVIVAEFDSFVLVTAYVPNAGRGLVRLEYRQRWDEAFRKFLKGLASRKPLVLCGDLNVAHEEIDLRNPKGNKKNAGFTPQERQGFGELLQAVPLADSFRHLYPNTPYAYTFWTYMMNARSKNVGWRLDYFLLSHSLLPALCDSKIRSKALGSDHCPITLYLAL
# Summary of the method: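 Activity read as rising fluorescence (598 nm emission, 525 nm excitation) from incision of a TAMRA/BHQ-2 duplex carrying a THF abasic site (50 nM). Compound and enzyme sat 15 min at RT before substrate start; signal change between first and third 60-s reads.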
# [3] = Counterscreen for APE1 Inhibitors: Fluorescent Dye Displacement Validation Assay (AID 1707); settings: fluorescent dye displacement from DNA; series mostly up to 57.1 µM
# Summary of the method: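 Loss of Thiazole Orange fluorescence marks promiscuous DNA binders. The dye (250 nM) is mixed with 50 nM abasic-site dsDNA in pH7.5 Tris buffer containing MgCl2, then compounds are added and emission is read once.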
# [4] = molecular target: Endonuclease 4 (Escherichia coli (strain K12)) (UniProt P0A6C1); assay: Counterscreen for APE1 Inhibitors: qHTS Validation Assay for Inhibitors of Endonuclease IV (AID 1708); settings: E. coli endonuclease IV, DNA cleavage fluorescence; series mostly up to 57.1 µM
# Summary of the method: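 Read-out: fluorescence rise (ex 525/em 598 nm) from incision of a TAMRA/BHQ-2 double-stranded THF abasic-site substrate (50 nM), measured kinetically; third-minus-first read difference gave reaction progress. Enzyme 2 nM.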
# [5] = qHTS for differential inhibitors of proliferation of Plasmodium falciparum line 7G8 (AID 1815); settings: Plasmodium falciparum 7G8 proliferation inhibition; series mostly up to 28.7 µM;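 note: parasite growth measured after three days of incubation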
# [6] = qHTS for differential inhibitors of proliferation of Plasmodium falciparum line GB4 (AID 1816); settings: Potency: Plasmodium falciparum GB4 proliferation inhibition; series mostly up to 28.7 µM;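 note: parasite growth measured after 72 h incubation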
# [7] = qHTS for differential inhibitors of proliferation of Plasmodium falciparum line 3D7 (AID 1876);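 note: parasite growth measured after three days of culture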; settings: P. falciparum 3D7 proliferation inhibition; series mostly up to 28.7 µM
# [8] = qHTS for differential inhibitors of proliferation of Plasmodium falciparum line D10 (AID 1877); settings: series mostly up to 28.7 µM;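 note: parasites grown with compound for 72 h before DNA staining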
# [9] = qHTS for differential inhibitors of proliferation of Plasmodium falciparum line Dd2 (AID 1882); settings: Potency: Plasmodium falciparum Dd2 proliferation inhibition; series mostly up to 28.7 µM;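 note: compound exposure of 72 h on infected erythrocytes; nearly all actives have a fitted effect of over 65% in size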
# Summary of the method: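 RBC culture, 0.3% parasitemia / 2.5% Hct final; cpd added by pin tool in DMSO; 72 h, 37 C, 5% CO2; lysis buffer + SYBR Green I, o/n RT dark; FI 485/535; norm. to artemisinin 0.29 uM and DMSO.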
# [10] = qHTS for differential inhibitors of proliferation of Plasmodium falciparum line W2 (AID 1883); settings: Potency: Plasmodium falciparum W2 proliferation inhibition; series mostly up to 28.7 µM;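 note: parasites grown with compound for 72 h before lysis and staining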
# [11] = qHTS for differential inhibitors of proliferation of Plasmodium falciparum line HB3 (AID 1886); settings: Potency: Plasmodium falciparum HB3 proliferation inhibition; series mostly up to 28.7 µM;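 note: parasites grown with compound for 72 h before SYBR Green readout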
# [12] = molecular target: Ferritin light chain (Equus caballus) (UniProt P02791); assay: qHTS Validation Assay for Identification of Novel General Anesthetics (AID 2323); settings: horse apoferritin, anesthetic-site fluorescent probe displacement; series mostly up to 76.9 µM
# Sequence of Ferritin light chain (Equus caballus) (P02791 2-175 limits assumed): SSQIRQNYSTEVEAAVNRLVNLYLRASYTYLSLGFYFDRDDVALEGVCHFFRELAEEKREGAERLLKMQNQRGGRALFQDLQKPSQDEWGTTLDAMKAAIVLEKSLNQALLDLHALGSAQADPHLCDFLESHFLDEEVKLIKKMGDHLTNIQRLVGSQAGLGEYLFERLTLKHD
# Summary of the method: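 Competitive displacement of the profluorescent anesthetic 1-AMA (50% saturated, PBS) from 10 uM apoferritin, 10 min, room temperature. Activity is normalized 380/535 nm fluorescence; concentration-response fitted with a four-parameter Hill equation.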
# [13] = molecular target: ATP-dependent DNA helicase Q1 (Homo sapiens) (UniProt P46063); assay: qHTS Validation Assay for Inhibitors of RecQ-Like Dna Helicase 1 (RECQ1) (AID 2353); settings: recombinant RECQ1 helicase DNA unwinding assay; series mostly up to 25.6 µM
# Sequence of ATP-dependent DNA helicase Q1 (Homo sapiens) (P46063 whole entry, looked up): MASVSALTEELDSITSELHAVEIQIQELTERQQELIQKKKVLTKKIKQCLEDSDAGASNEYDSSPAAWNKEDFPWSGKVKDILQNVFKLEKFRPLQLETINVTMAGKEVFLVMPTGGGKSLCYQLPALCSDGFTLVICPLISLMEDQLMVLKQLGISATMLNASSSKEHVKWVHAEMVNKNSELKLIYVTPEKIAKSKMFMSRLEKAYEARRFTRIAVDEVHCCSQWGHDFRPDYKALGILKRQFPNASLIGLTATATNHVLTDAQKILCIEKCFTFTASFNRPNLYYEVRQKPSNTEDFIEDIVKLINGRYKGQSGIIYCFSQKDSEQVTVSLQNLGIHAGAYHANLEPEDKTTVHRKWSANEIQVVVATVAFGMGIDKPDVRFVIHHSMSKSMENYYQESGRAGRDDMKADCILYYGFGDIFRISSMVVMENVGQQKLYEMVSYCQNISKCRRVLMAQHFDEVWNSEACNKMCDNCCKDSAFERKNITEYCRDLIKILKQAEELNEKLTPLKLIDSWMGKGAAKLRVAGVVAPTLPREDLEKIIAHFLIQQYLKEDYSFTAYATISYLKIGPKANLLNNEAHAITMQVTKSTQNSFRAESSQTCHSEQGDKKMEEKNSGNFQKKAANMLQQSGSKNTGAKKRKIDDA
# Summary of the method: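 RECQ1T1 50 nM; forked duplex (20 bp + 30-nt ss tails) 200 nM, ATP 2 mM final; pH 8.0, 2 mM MgCl2, 2.5 ug/ml poly(dI-dC); 15 min compound preincubation; discontinuous kinetic read over 2 h at RT.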
# [14] = Cytometric Cell-Based qHTS for Inhibitors of the mTORC1 Signaling Pathway in MEF (Tsc2-/-, p53-/-) Cells (AID 2660); settings: mTORC1 pathway cytometry; series mostly up to 38.3 µM;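 note: Tsc2 and p53 null MEFs carrying empty vector with compound for 24 h; percent of cells above a phospho-rpS6 to PI ratio cutoff in each well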
# Summary of the method: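 Percent of cells positive for normalized phospho-S6 staining is reported, with the cutoff set from rapamycin (7.5 nM) versus DMSO wells. Tsc2-/-, p53-/- MEFs received compound for 24 hrs.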
# [15] = High Content Imaging Cell-Based qHTS for Inhibitors of the mTORC1 Signaling Pathway in MEF Cells (AID 2667); settings: series mostly up to 38.3 µM;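 note: Tsc2-/- p53-/- MEFs stably re-expressing wild-type Tsc2 exposed 24 h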
# Summary of the method: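 Read-out is the share of phospho-rpS6-positive cells per well, from Hoechst-normalized Alexa-488 Ser235/236 staining imaged on IN Cell. Cells: WT Tsc2-expressing Tsc2-/-, p53-/- MEFs exposed to compound for 24 hrs.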
# [16] = Cytometry Cell-Based qHTS for Inhibitors of the mTORC1 Signaling Pathway in MEF cells (AID 2668); settings: mTORC1 pathway readout; series mostly up to 38.3 µM; note: potency is the fitted concentration of half-maximal effect;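 for activity change, negative = inhibition: Tsc2-/- p53-/- mouse embryonic fibroblasts stably re-expressing wild-type Tsc2; percent cells positive for phospho-rpS6 Ser235/236 relative to propidium iodide stain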
# Summary of the method: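 Phospho-rpS6 (Ser235/236) immunofluorescence over PI signal, scored as % positive cells using thresholds from 7.5 nM rapamycin and DMSO wells, after 24 h compound exposure of WT-Tsc2-rescued Tsc2-/-, p53-/- MEFs. PI cell count recorded for viability.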
# [17] = Validation screen for small molecules that induce DNA re-replication in MCF 10A normal breast cells (AID 463097); settings: MCF 10A cells, DNA re-replication phenotype imaging; series mostly up to 46.1 µM; note: nearly all actives have a fitted effect of over 60% in size; note: potency is the fitted concentration of half-maximal effect
# Summary of the method: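 Read-out is Hoechst total nuclear intensity by fluorescence scanning imager, flagging increased high-DNA-content nuclei. Compounds were incubated with MCF 10A cells for 48 hr (37 C, 5% CO2) before 40 min staining.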
# [18] = measured here: cell count channel max response
# [19] = measured here: lipid channel max response
structure (smiles),measurement,setting,value
Nc1ncnc2c1ncn2[C@@H]1O[C@@H](CO)[C@H](O)[C@H]1O,"activity change, negative = inhibition",[1]; at 25.7 µM (top of the series),-0.901% (inactive)
same,max response,[1]; [18],-3.51%
same,max response,[1]; [19],-9.07%
COc1ccc(C2Sc3ccccc3N(CCN(C)C)C(=O)C2OC(C)=O)cc1 (stereo unspecified),"activity change, negative = inhibition",[1]; at 57.5 µM (top of the series),6.14% (inactive)
same,max response,[1]; [18],15.8%
same,max response,[1]; [19],23.3%
COc1cc(O)c2c(c1)C(=O)c1cc(C)cc(O)c1C2=O,"activity change, negative = inhibition",[1]; at 57.5 µM (top of the series),2.34% (inactive)
same,max response,[1]; [18],7.65%
same,max response,[1]; [19],11.5%
O=c1c(-c2ccc(O)cc2)coc2cc(O)ccc12,"activity change, negative = inhibition",[1]; at 57.5 µM (top of the series),2.37% (inactive) and 2.36% (inactive) and 1.08% (inactive)
same,max response,[1]; [18],20.5% and -6.62% and -6.98%
same,max response,[1]; [19],24.2% and -1.3% and -6.64%
same,outcome,[2],inactive
same,outcome,[3],inactive
same,outcome,[4],inactive
same,Potency,[5],inactive
same,Potency,[6],inactive
same,Potency,[7],inactive
same,Potency,[8],inactive
same,Potency,[9],inactive
same,Potency,[10],inactive
same,Potency,[11],inactive
same,outcome,[12],inactive
same,outcome,[13],inactive
same,outcome,[14],inactive
same,outcome,[15],inactive
same,Potency,[16],inactive
same,Potency,[17],inactive
CCN1CCC[C@H]1CNC(=O)c1cc(S(N)(=O)=O)ccc1OC,"activity change, negative = inhibition",[1]; at 25.7 µM (top of the series),-2.7% (inactive)
same,"activity change, negative = inhibition",[1]; at 57.5 µM (top of the series),-2.29% (inactive) and -0.529% (inactive)
same,max response,[1]; [18],-6.81% and 8.22% and 14.9%
same,max response,[1]; [19],-10.9% and 9.44% and 14.1%
same,outcome,[2],inactive
same,outcome,[3],inactive
same,outcome,[4],inactive
same,Potency,[5],inactive
same,Potency,[6],inactive
same,Potency,[7],inactive
same,Potency,[8],inactive
same,Potency,[9],inactive
same,Potency,[10],inactive
same,Potency,[11],inactive
same,outcome,[12],inactive
same,outcome,[13],inactive
same,outcome,[14],inactive
same,outcome,[15],inactive
same,Potency,[16],inactive
same,Potency,[17],inactive
CC(C)(C)c1ccc(C(O)CCCN2CCC(C(O)(c3ccccc3)c3ccccc3)CC2)cc1 (stereo unspecified),"activity change, negative = inhibition",[1]; at 57.5 µM (top of the series),-1.34% (inactive)
same,max response,[1]; [18],-10.3%
same,max response,[1]; [19],-13.9%
same,outcome,[2],inactive
same,outcome,[3],inactive
same,outcome,[13],inactive
same,Potency,[16],7.36 µM (active)
same,Potency,[17],11.2 µM (active)
